Luciferase inh – blocks purified firefly luciferase enzyme activity. Potency, µM (titrated, usually from 115 µM), actives largely listed as inhibitors. P08659. purified P. pyralis luciferase, luminescence, biochemical. 76,000 tested, 2.5% active; note: nearly all actives have a fitted effect of over 65% in size
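Inhibitors were tested against purified firefly luciferase in a biochemical, low-substrate format (both substrates at 10uM) and luminescence measured with a CCD imager.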
hNpr1 antagonist – blocks ANP-stimulated signaling of human Npr1 receptor; P16066; HEK293 hNpr1 GloSensor cGMP, ANP-stimulated luminescence; 76,000 tested, 1.6% active; Potency, µM (titrated, usually from 46.3 µM), without a hit: at the top dose activity change, negative = inhibition, most hits filed as inhibitors; AID 1347048; calls by dose curve; note: nearly all actives have a fitted effect of over 60% in size
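HEK293 cells stably expressing human Npr1 and cGMP GloSensor pGS-40F, loaded 2 h with 2% GloSensor reagent, given compound 30 min at room temperature. Luminescence read before and 20 min after 0.1 nM hNppA.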
HEK293 tox – cytotoxic compounds in HEK 293 cells; Potency, µM (doses to about 115 µM), inactives show at the top dose activity change, negative = cytotoxicity, actives largely listed as inhibitors; 94,000 tested, 6.6% active; HEK 293 viability, ATP luminescence (CellTiter-Glo), 48-72 h; AID 1345083; note: nearly all actives have a fitted effect of over 60% in size
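Luminescence from cellular ATP, measured with CellTiter-Glo, indicates HEK 293 viability. Cells plated at 250 cells/well are treated with compound for 48 or 72 hr at 37 degree Celsius before reagent addition.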
GPT2 inh – blocks human glutamate pyruvate transaminase 2 | Recombinant GPT2, coupled pyruvate oxidase/HRP Amplex Red fluorescence | Potency, µM (top dose mostly 57.7 µM), inactives show at the highest dose activity change, negative = inhibition, usual class: inhibitors | 100,000 tested, 0.25% active | AID 1671188; note: nearly all actives have a fitted effect of over 60% in size
Target sequence (Q8TD30 whole entry, looked up): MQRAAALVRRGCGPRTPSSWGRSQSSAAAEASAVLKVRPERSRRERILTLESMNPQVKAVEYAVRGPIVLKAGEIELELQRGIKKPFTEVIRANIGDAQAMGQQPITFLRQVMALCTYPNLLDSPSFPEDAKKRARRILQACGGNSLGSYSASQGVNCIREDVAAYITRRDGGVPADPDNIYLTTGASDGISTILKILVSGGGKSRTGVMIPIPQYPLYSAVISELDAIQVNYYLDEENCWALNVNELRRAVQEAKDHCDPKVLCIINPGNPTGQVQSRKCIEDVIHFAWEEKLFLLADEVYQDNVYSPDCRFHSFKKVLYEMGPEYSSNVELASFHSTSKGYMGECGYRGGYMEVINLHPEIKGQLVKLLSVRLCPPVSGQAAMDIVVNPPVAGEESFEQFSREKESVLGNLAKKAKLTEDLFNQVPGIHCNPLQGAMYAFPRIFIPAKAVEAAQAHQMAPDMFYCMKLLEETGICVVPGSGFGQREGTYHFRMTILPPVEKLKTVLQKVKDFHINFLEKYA
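Inhibition is scored from Amplex Red fluorescence generated when pyruvate oxidase and HRP act on pyruvate released by GPT2. Reactions contain 10ng/uL enzyme, 250uM a-KG and 2mM L-alanine and run 30 min at room temperature.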
3T3 cytotox – kills NIH 3T3 cells | Potency, µM (titrated, usually from 96.7 µM), for the others: top-dose activity change, negative = cytotoxicity, usual class: inhibitors | NIH 3T3 viability, CellTiter-Glo ATP luminescence, 48-72 h | 94,000 tested, 4.3% active; note: nearly all actives have a fitted effect of over 55% in size
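Luminescent ATP readout (CellTiter-Glo, 10 min RT) after 48 or 72 hr compound exposure of NIH 3T3 cells seeded at 400 cells/well in 1536-well format; quantitative HTS.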
An asterisk follows results filed as active; i = inactive; ? = inconclusive; nt = no result given; [ ] = another dose, or the depositor's remark. Sampled rows, rich in hits. Any-hit rate of the full collection: about 10%. Unless noted, calls come from the whole dose curve; as a rule, active = well fitted curve in the direction sought with a large enough effect; inconclusive = small, poorly fitted or top-dose-only effect, or another doubt; inactive = no such curve, though single readings can be large; an effect the other way counts as inactive or inconclusive. % is set by controls: 0 for no effect and ±100 for the full control effect; potency is the fitted concentration of half-maximal effect.

SMILES	Luciferase inh	hNpr1 antagonist	HEK293 tox	GPT2 inh	3T3 cytotox
COc1cccc(CCC2CCCN(C(=O)c3ccsc3)C2)c1 (stereo not given)	i	1%	?	i	?
CC(C)(C)c1ccc(-c2cc(C[C@H]3CNCC[C@H]3CC(=O)N3CCOCC3)no2)cc1	i	3%[70.6 µM]	25µM*	-4%[88.5 µM]	?
Cc1ccc(S(=O)(=O)N2CCC(OC3CCN(Cc4ccccc4)CC3)CC2)cc1C	i	-22%	?	i	35µM*
CCn1ncc(N2CCC(NC(=O)c3ccc(C)s3)CC2)cc1=O	i	-16%	-14%	-3%	-13%
COc1cccc(C(=O)N2CCC(N3C[C@H](O)C[C@H]3C(=O)N3CCC(C)CC3)CC2)c1	i	-2%	-17%	i	-21%
O=C1NC(=NC2CCCC2)C2(CCCN(Cc3ccc(F)cc3)C2)N1c1cccnc1 (stereo not given)	nt	nt	-24%	4%	16µM*
CC1=C[C@@H](CC#N)[C@H](C(C)C)C[C@H]1CC(=O)N(C)Cc1cccnc1	i	-23%[70.6 µM]	?	-1%[88.5 µM]	-31%[138 µM]
COCC1CN(C(=O)Cc2ccc(OC)cc2)CC12CCNCC2 (stereo not given)	i	5%	i	i	1%
Cn1c(=O)n([C@H]2CCCN(C(=O)CN3CCCCCC3)C2)c2ncccc21	i	-13%	-21%	i	-12%
Cc1cnc(C2CCN(C(=O)C3CCCC3)C2)n1Cc1ccccc1 (stereo not given)	i	-20%	-21%	-11%	-11%
COc1ccc(-c2nc(CN3CCC(CO)CC3)c(C)o2)c2ccccc12	i	9%	20µM*	i[11.5 µM]	?
O=C(C1CC1)N1CCCC(Cc2noc(-c3ccccc3)n2)C1 (stereo not given)	?	4%	?	i	?
CCc1nc2c(c(-c3ccc(OC)cc3)n1)CCN(C(=O)c1ccc(C(F)(F)F)cc1)CC2	nt	nt	?	i	-25%
O=C(c1ccc2ccccc2c1)N1C[C@@H]2C[C@H](C1)c1ccc(NS(=O)(=O)Cc3ccccc3)c(=O)n1C2	i	3%	?	i	79µM*
CC(=O)N1CC[C@H](c2nc3ccc(C(F)(F)F)cc3[nH]2)C1	i	3%[70.6 µM]	-9%[172 µM]	-11%[88.5 µM]	?
CCN(Cc1cnn(C)c1)C(=O)c1coc(COc2cccc(C(F)(F)F)c2)n1	i	4%	-21%	i	?
O=C1NCc2ccccc2CC12CCN(Cc1ccc(F)cc1)C2 (stereo not given)	nt	nt	?	i	4%
O=C(NC[C@H]1Cn2c(-c3ccc(F)cc3)cnc2CO1)c1ccc(Cl)cc1	?	18µM*	89µM*	4%[88.5 µM]	?
COc1ccccc1N1CCN(C[C@@H]2C=C(C)[C@H](Cc3nnc(-c4cncn4C)o3)C[C@H]2C(C)C)CC1	i	-14%	13µM*	i	35µM*
O=C(NCC1CC1)C1CCCN(c2ccnc3ccnn23)C1 (stereo not given)	nt	nt	3%[172 µM]	5%[88.5 µM]	-19%[138 µM]
COc1ccc(-c2cn3c(n2)CO[C@@H](CNCc2ccc(Cl)cc2)C3)cc1	63µM*	?	89µM*	5%[88.5 µM]	100µM*
COc1ccc(C(=O)N2C[C@@H](F)[C@@H](OCc3nc4ccc(F)cc4[nH]3)C2)cc1	40µM*	-27%[70.6 µM]	?	0%[88.5 µM]	-21%[138 µM]
Cn1cc(CN2CCC(C(O)c3cccnc3)CC2)c(-c2ccc(C3CCCCC3)cc2)n1 (stereo not given)	i	6%	79µM*	i	79µM*
O=C(c1ccc2[nH]ccc2c1)N1CCC(n2cc(-c3nc(-c4ccccc4)no3)nn2)C1 (stereo not given)	?	7.9µM*	16µM*	1%	?
Cc1ccc(Nc2ccnc(N3CCC(C(=O)NCC4CCCCCC4)CC3)n2)cc1	nt	nt	?	-7%	18µM*
SMILES	Luciferase inh	hNpr1 antagonist	HEK293 tox	GPT2 inh	3T3 cytotox
Cn1cccc1-c1noc(C2CCN(C(=O)C3CCCCC3)C2)n1 (stereo not given)	nt	nt	?	-8%	?
CC(C)(C)OC(=O)N1CC(Nc2ccc(Oc3ccccc3)cc2)C1	nt	nt	89µM*	i	?
Cc1ccc(-c2cc3c(=O)n(CCNC(=O)c4cc(C5CC5)[nH]n4)ccn3n2)c(C)c1	1.3µM*	?	?	i	-26%
FC(F)(F)c1cccc(C2=NOC3(CCCN(Cc4cccs4)C3)C2)c1 (stereo not given)	i	-9%	?	-9%	35µM*
CCCCC(=O)N1c2ccccc2NC2=C(C(=O)CCC2)C1c1ccccc1Cl (stereo not given)	nt	nt	nt	-3%	nt
COc1cc(Cl)c(C)cc1NC(=O)CN1C(=O)NC(c2ccc(Cl)cc2)C2=C1COC2=O (stereo not given)	i	-15%	16µM*	0%	18µM*
Cc1ccc([S+](=O)([O-])NC2CCN(Cc3ccc(-c4ccsc4)cc3)C2)cc1 (stereo not given)	nt	nt	45µM*	-1%	?
O=C(N1CCC(Cc2nc(C3CCOCC3)no2)CC1)C1(c2ccccc2)CC1	i	-15%	-2%	i	-17%
Cc1ccc(N2Cc3c(NCCc4ccc(F)cc4)ncnc3N(C)CC2=O)cc1	i	0%	?	?	35µM*
CSc1ccc2cc(CN3CCCC(O)C3)c(-c3ccc(Cl)cc3)nc2c1 (stereo not given)	i	-3%	?	2%	?
COc1ccc(-c2ccc3c(c2)C(=O)N2CCN(C(=O)CC(C)(C)C)C[C@@H]2C(=O)N3)cc1	i	-1%[70.6 µM]	?	-19%[88.5 µM]	?
Cc1ccc(-c2cn3c(n2)CO[C@@H](CNS(C)(=O)=O)C3)cc1	i	4%[70.6 µM]	1%[172 µM]	5%[88.5 µM]	-11%[174 µM]
O=C(Cc1c[nH]c2ncc(-c3cccnc3)cc12)NCCc1ccccn1	i	-1%[70.6 µM]	-4%[172 µM]	-23%[88.5 µM]	100µM*
CC1(c2cccnc2)N(CCOc2ccccc2)C(=O)OC12CCN(C(=O)Cc1cccc(F)c1)CC2 (stereo not given)	i	-1%	-16%	-7%	?
O=C(NCc1ccco1)C1c2ccccc2C(=O)N(C2CCCCC2)C12CCCCC2 (stereo not given)	i	-18%	?	2%	?
O=C(Cc1ccc(N(Cc2ccc(F)cc2)C(=O)c2ccco2)cc1)NCc1ccc(F)cc1	i	-28%	25µM*	-32%	40µM*
O=C(CCc1ccccc1)N1CCOCC12CCN(Cc1ccccc1)CC2	i	-11%[70.6 µM]	?	i	35µM*
COc1ccc(Cn2c3c(c(=O)n2Cc2ccccc2)CCN(C(=O)c2scnc2C)C3)cc1	i	-1%	3%	i	?
CCNC(=O)c1cccc2c1CCN2C(=O)Nc1ccc(C)cc1	0.28µM*	2.2µM*	?	1%	?
COc1ccccc1NC(=O)O[C@H]1COCCN(c2nc3ccccc3s2)C1	i	-8%[70.6 µM]	?	i	?
O=C(OCc1ccccc1)N1CCOCC12CCN(Cc1c[nH]c3ccccc13)CC2	i	-21%[70.6 µM]	56µM*	-6%[88.5 µM]	35µM*
O=C(C1CCCC1)N1CC2(CCN(Cc3c[nH]c4ccccc34)CC2)Cc2ccccc21	nt	nt	20µM*	3%	13µM*

Screens as filed in PubChem BioAssay.
